In PubChem BioAssay (Tox21):
Values joined by “and” are separate entries in the source; they are usually repeats but may differ in a detail not shown here. Equal values may be shown once. Inconclusive results are not listed. A call without a number means that no potency is given here. Active and inactive are the calls of the source. Calls follow the shape of the full dose curve.

Legend:
[1] = biological target: Acetylcholinesterase (Homo sapiens) (UniProt P22303); experiment: Acetylcholinesterase (AChE) small molecule antagonists: colormetric cell-based qHTS assay (AID 1347395); also: nearly all actives have a fitted effect of over 30% in size; also: potency is read from the fitted curve at half-maximal effect
Method in brief: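 Neuroblastoma line SH-SY5Y supplied the enzyme; cells were preincubated with compound for 30 min at 37 C and 5% CO2. Acetylthiocholine with DTNB was then added for 90 min at 37 C, and thiocholine was measured by colour.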

[2] = biological target: Acetylcholinesterase (Homo sapiens) (UniProt P22303); experiment: Acetylcholinesterase (AChE) small molecule antagonists: enzyme-based qHTS assay (AID 1347397); details: Potency: AChE enzyme activity inhibition; outcome: AChE enzyme activity inhibition; also: nearly all actives have a fitted effect of over 55% in size; also: potency is read from the fitted curve at half-maximal effect
Method in brief: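 Human recombinant acetylcholinesterase; substrate acetylthiocholine; thiocholine quantified with DTNB (colorimetric). Compound preincubation 30 min RT; reaction 10 min RT.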

[3] = biological target: Acetylcholinesterase (Homo sapiens) (UniProt P22303); experiment: Acetylcholinesterase (AChE) small molecule antagonists: fluorescence cell-based qHTS assay (AID 1347398); details: Potency: AChE activity; outcome: AChE activity; also: nearly all actives have a fitted effect of over 50% in size
Method in brief: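 Thiocholine generated from acetylthiocholine by SH-SY5Y cell AChE is detected with Thiolite Green (Ex/Em 490/520 nm) after 40 min at room temperature, following 30 min compound pretreatment at 37 C.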

[4] = biological target: Acetylcholinesterase (Homo sapiens) (UniProt P22303); experiment: Acetylcholinesterase (AChE) small molecule antagonists: enzyme-based qHTS assay with human liver microsomes (AID 1347399); details: Potency: qHTS inhibition; outcome: qHTS inhibition; also: nearly all actives have a fitted effect of over 60% in size; also: potency is read from the fitted curve at half-maximal effect
Method in brief: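 Recombinant human AChE (50 mU/mL in the enzyme mix) and human liver microsomes (0.25 mg/mL final) were preincubated with compound and NADPH (0.25 mg/mL final) for 30 min at 37 C. Acetylthiocholine/DTNB was then added; thiocholine was read colorimetrically after 10 min at room temperature.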

Acetylcholinesterase (Homo sapiens), sequence (P22303 whole entry, looked up): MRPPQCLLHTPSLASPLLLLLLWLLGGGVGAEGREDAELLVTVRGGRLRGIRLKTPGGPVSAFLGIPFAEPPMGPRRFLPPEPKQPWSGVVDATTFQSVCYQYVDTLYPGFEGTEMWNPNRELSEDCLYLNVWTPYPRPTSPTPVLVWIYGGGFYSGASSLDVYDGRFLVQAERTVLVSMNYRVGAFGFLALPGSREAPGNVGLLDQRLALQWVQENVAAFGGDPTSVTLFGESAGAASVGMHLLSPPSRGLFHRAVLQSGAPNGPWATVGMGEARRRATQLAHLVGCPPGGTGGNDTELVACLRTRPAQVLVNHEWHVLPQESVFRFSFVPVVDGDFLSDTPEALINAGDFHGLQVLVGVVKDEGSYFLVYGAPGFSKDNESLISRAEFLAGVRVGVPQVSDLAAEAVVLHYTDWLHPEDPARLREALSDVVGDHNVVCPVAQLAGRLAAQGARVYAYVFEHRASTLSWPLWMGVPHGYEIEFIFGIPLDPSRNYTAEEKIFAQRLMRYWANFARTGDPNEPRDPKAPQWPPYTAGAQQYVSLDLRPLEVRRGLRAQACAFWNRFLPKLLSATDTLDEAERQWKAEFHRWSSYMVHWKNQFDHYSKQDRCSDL

Structure (SMILES) | Potency [1] | Potency [2] | Potency [3] | Potency [4]
NC(=O)NC(=O)Cc1ccccc1 | inactive | inactive | inactive | inactive
O=C1NC2NC(=O)NC2N1 (stereo not given) | inactive | inactive | inactive | inactive
Cc1ccccc1C(N)=O | inactive | inactive | inactive | inactive
O=C(Nc1ccccc1)Nc1ccccc1 | inactive | inactive | inactive | inactive
CC(C)(C)c1cc(Cc2cc(C(C)(C)C)c(O)c(C(C)(C)C)c2)cc(C(C)(C)C)c1O | inactive | inactive | inactive | inactive
FC(F)(F)/C(=N\OCC1OCCO1)c1ccc(Cl)cc1 | inactive | inactive | inactive | inactive
CC1(C)[C@H]2CC[C@]1(C)[C@H](O)C2 | inactive | inactive | inactive | inactive
C#Cc1cccc(Nc2ncnc3cc(OCCOC)c(OCCOC)cc23)c1 | inactive | inactive | inactive | inactive
COc1ccc(NC(C)=O)cc1N | inactive | inactive | inactive | inactive
COc1ccccc1OC(=O)Oc1ccccc1OC | inactive | inactive | inactive | inactive
C1CCCC1 | inactive | inactive | inactive | inactive
C#CC1(O)CC[C@H]2[C@@H]3CCC4=CCCC[C@@H]4[C@H]3CC[C@@]21C (stereo not given in full) | inactive | inactive | inactive | inactive
Cc1ccc(Cl)c(N)c1Cl | inactive | inactive | inactive | inactive
O=C(OCCOCCO)c1ccccc1Nc1cccc(C(F)(F)F)c1 | inactive | inactive | inactive | inactive
CC(C)(C)NCCO | inactive | inactive | inactive | inactive
CO[C@]1(NC(=O)CSC(F)F)C(=O)N2C(C(=O)O)=C(CSc3nnnn3CCO)CO[C@H]21 | inactive | inactive | inactive | inactive
O=C(Nc1ccc(Cl)c(Cl)c1)C1CC1 | inactive | inactive | inactive | inactive
CC(C)(c1cc(Br)c(OCC(Br)CBr)c(Br)c1)c1cc(Br)c(OCC(Br)CBr)c(Br)c1 (stereo not given) | inactive | inactive | inactive | inactive

Structure (SMILES) | Potency [1] | Potency [2] | Potency [3] | Potency [4]
NCCCC[C@H](N[C@@H](CCc1ccccc1)C(=O)O)C(=O)N1CCC[C@H]1C(=O)O | inactive | inactive | inactive | inactive
O=C(O)Cc1cccc2ccccc12 | inactive | inactive | inactive | inactive
N[C@@H](Cc1c[nH]c2ccc(O)cc12)C(=O)O | inactive | inactive | inactive | inactive
CSc1ccc(/C=C2/C(C)=C(CC(=O)O)c3cc(F)ccc32)cc1 | inactive | inactive | inactive | inactive
Oc1c(Cl)cc(Cl)c2cccnc12 | inactive | inactive | inactive | inactive
CCC1OCC(COc2ccc(Oc3ccccc3)cc2)O1 (stereo not given) | inactive | inactive | inactive | inactive
O=C(Nc1ccc([N+](=O)[O-])cc1Cl)c1cc(Cl)ccc1O | inactive | inactive | inactive | inactive
O=C1CCCCCCCCCCCN1 | inactive | inactive | inactive | inactive
CCN=c1cc2oc3cc(NCC)c(C)cc3c(-c3ccccc3C(=O)OCC)c-2cc1C | 6.31 µM (active) and 8.94 µM (active) | 17.8 µM (active) | inactive | 79.4 µM (active) and 63.3 µM (active)
CC(=O)Nc1ccc2c(c1)Cc1cc(NC(C)=O)ccc1-2 | inactive | inactive | inactive | inactive
CCCCC(=O)O[C@]1(C(=O)CO)CC[C@H]2[C@@H]3CCC4=CC(=O)CC[C@]4(C)[C@H]3[C@@H](O)C[C@@]21C | inactive | inactive | inactive | inactive
CCC(C)n1ncn(-c2ccc(N3CCN(c4ccc(OC[C@H]5CO[C@](Cn6cncn6)(c6ccc(Cl)cc6Cl)O5)cc4)CC3)cc2)c1=O (stereo not given in full) | inactive | inactive | inactive | inactive
CCS(=O)(=O)CCn1c([N+](=O)[O-])cnc1C | inactive | inactive | inactive | inactive
O=C1O[C@H](CO)[C@@H](O)[C@H](O)[C@H]1O | inactive | inactive | inactive | inactive
C=C(c1ccc(C(=O)O)cc1)c1cc2c(cc1C)C(C)(C)CCC2(C)C | inactive | inactive | inactive | inactive
CCN(CC)C(=O)c1ccc(O)c(OC)c1 | inactive | inactive | inactive | inactive
CC(C)CCCC(C)N (stereo not given) | inactive | inactive | inactive | inactive
